# HPGD block: HPGD (human) dehydrogenase inhibition; AID 894; 150,000 compounds, 4.3% hits; purified HPGD, NADH fluorescence kinetic, PGE2 substrate; Potency, µM, without a hit: at the highest dose activity change, negative = inhibition, hits mostly inhibitors; further: on the % scale 0 is the no-effect control and ±100 the full control effect
#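 20 nM HPGD preincubated 15 min at room temperature with compound in 50 mM Tris-HCl pH 8, 0.01% Tween 20. Started with 1 mM NAD+ and 30 uM prostaglandin E2; NADH fluorescence (360/450 nm) read 5 times over 30-s intervals, last minus first.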
# ALDH1A1 inh: inhibitors of human aldehyde dehydrogenase 1A1 | P00352 | Purified ALDH1A1, NADH fluorescence, propionaldehyde substrate | Potency, µM (doses to about 75.3 µM), without a hit: top-dose activity, negative = inhibition, most hits filed as inhibitors | 220,000 compounds, 7.3% hits | AID 1030;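 further: plate controls were no enzyme wells and a reference inhibitor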
# Target sequence (P00352 whole entry, looked up): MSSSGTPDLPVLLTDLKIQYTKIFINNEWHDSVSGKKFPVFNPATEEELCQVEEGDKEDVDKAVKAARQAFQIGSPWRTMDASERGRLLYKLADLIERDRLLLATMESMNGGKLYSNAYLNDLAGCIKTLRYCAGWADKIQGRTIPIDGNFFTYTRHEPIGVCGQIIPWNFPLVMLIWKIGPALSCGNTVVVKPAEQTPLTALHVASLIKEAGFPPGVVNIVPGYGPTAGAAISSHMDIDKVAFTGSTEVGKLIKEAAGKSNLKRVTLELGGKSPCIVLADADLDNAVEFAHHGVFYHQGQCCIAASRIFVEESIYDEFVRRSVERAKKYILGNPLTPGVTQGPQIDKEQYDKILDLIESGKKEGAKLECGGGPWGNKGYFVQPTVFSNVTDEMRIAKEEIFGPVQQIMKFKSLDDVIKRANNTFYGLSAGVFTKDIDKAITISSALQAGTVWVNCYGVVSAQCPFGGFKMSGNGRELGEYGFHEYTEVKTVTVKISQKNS
# HTT aggregate: inhibitors of mutant huntingtin aggregate formation in PC12 cells | 220,000 compounds, 1.1% hits | Potency, µM (highest dose often 46.1 µM), inactives show at the top dose activity change, negative = inhibition, hits mostly inhibitors | PC12 HttQ103-GFP aggregates, Acumen cytometry, 40 h; active means well fitted curve in the direction sought with a large enough effect; inconclusive means small, poorly fitted or top-dose-only effect, or another doubt; inactive means no such curve, though single readings can be large; an effect the other way counts as inactive or inconclusive; further: on the % scale 0 is the no-effect control and ±100 the full control effect; nearly all actives have a fitted effect of over 60% in size
#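 Inducible Q103 Huntingtin exon 1–GFP PC12 line, 1500 cells/well in phenol red free DMEM with 5% equine and 5% calf serum. Tebufenozide 100 nM induced expression; compounds titrated; aggregates quantified by cytometry.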
# HTT cytoprotect: Huntington cell model cytoprotection by ATP luminescence. PC12 HTT-Q103 induced, cytoprotection, ATP luminescence, 40 h. Potency, µM (titrated, usually from 56.4 µM), inactives show cytoprotection (ATP increase), hits mostly activators. 230,000 compounds, 0.14% hits. AID 1471; active means well fitted curve in the direction sought with a large enough effect; inconclusive means small, poorly fitted or top-dose-only effect, or another doubt; inactive means no such curve, though single readings can be large; an effect the other way counts as inactive or inconclusive; further: % of control where 0% means no effect; nearly all actives have a fitted effect of over 45% in size
#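 Huntington model: PC12 line, ecdysone-inducible HTTQ103 exon1–GFP, tebufenozide 100 nM. Test articles in a dose series. Endpoint luminescence from cellular ATP.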
# Lamin A splicing: modulators of lamin A splicing | HeLa LMNA splicing GFP/RFP minigene ratio, 48 h | Potency, µM (series often up to 46.1 µM), inactives show at the highest dose ratio change, negative = inhibition, hits mostly inhibitors | 200,000 compounds, 0.01% hits | AID 1487; active means well fitted inhibition curve with a large enough effect in the signal ratio, with a control signal flat, not every such curve was filed as active; inconclusive means small, poorly fitted or top-dose-only effect, or effect the other way, or a change in a side signal; the % refers to the signal ratio; further: on the % scale 0 is the no-effect control and ±100 the full control effect
#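 Read-out is the ratio of GFP to DsRed2 object intensity, acquired by 488 nm laser-scanning cytometry on HeLa lamin A-EGFP minigene reporter cells. Compound incubation 48 hrs at 37 °C in Opti-MEM with 2% FBS; DMSO 0.5% final.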
# Active calls of the source: *; ? = inconclusive; / = no result given; [ ] = remark or other dose. In the library only some 8.8% were active in any assay of this set; here they are far more common. Unless noted, the call rests on the fitted dose curve; in most records, active means well fitted inhibition curve with a large enough effect (not every such curve was filed as active); inconclusive means small, poorly fitted or top-dose-only effect, or another doubt; inactive means no such curve, though single readings can be large or run the other way. Potency means the concentration at half of the fitted maximal effect.
SMILES,HPGD block,ALDH1A1 inh,HTT aggregate,HTT cytoprotect,Lamin A splicing
Cc1ccccc1S(=O)(=O)Cc1ccc(C(=O)NCc2cccnc2)o1,-8%,14µM*,0%,19%[10 µM],-14%
COCc1cc(C)nc2sc(C(=O)N3CCCC3)c(N)c12,2.5µM*,?,-7%,-25%,3%
CC(C)(C)OC(=O)N1CCC(c2c(C(=O)NCc3ccccc3)cnn2-c2cccc(F)c2)CC1,/,/,/,/,-28%[46 µM]
N#Cc1cc2c([nH]c1=S)CCCCCC2,7.9µM*,10µM*,-7%,12%,8%
O=C(O)C1CC=CCC1C(=O)Nc1ccc(S(=O)(=O)N2CCCc3ccccc32)cc1 (configuration not stated),-15%,22µM*,7%,-15%,?
CCN(CC)Cc1ccc(Nc2ccnc3cc(Cl)ccc23)cc1O,-9%,-4%,/,14µM*,/
NC(=S)N1OC[C@@H]2COc3ccc4ccccc4c3[C@@H]21,/,13µM*,?,9%,/
COc1ccc(Nc2ncnc3c2cnn3-c2cc(Cl)ccc2C)cc1OC,/,/,/,/,-16%[46 µM]
Cc1cc(C)n(-c2nc(C)c(C)c(=O)n2CC(=O)Nc2ccc([N+](=O)[O-])cc2)n1,/,/,/,/,-3%[46 µM]
CCC(=O)N1CCc2cc(S(=O)(=O)CCC(=O)NCc3ccco3)ccc21,/,5%,-12%,-17%,/
Cc1ccc(Nc2nc(/N=C/NO)n[nH]2)cc1C,/,3%,18%,-20%,-18%[46 µM]
O=S(=O)(NCCSc1ccc(Cl)cc1)c1ccc(F)cc1,-11%,?,-11%,-3%,14%
CCC(COC(=O)Nc1cccc(C)c1)NC(=O)OCC(C)C (configuration not stated),-14%,-14%,10µM*,-35%,?
NCC[C@H](O)C(=O)N[C@@H]1C[C@H](N)[C@@H](O[C@H]2O[C@H](CN)CC[C@H]2N)[C@H](O)[C@H]1O[C@H]1O[C@H](CO)[C@@H](O)[C@H](N)[C@H]1O,/,/,7%,-3%,/
COC(=O)c1ccc(CSc2nc3c([nH]c4ccccc43)c(=O)n2-c2ccc(F)cc2)o1,/,/,/,/,9%[46 µM]
Cc1cccnc1NC(=O)Cn1nc(-c2ccccc2)oc1=S,-18%,-14%,-12%,-8%[10 µM],-1%
Cc1ccc2[nH]c(=O)c(CN(CC3CCCO3)C(=S)NCc3ccco3)cc2c1 (configuration not stated),-8%,?,?,14%[10 µM],-6%
CCc1ccc(NC(=S)Nc2cc(C(=O)O)ccc2N2CC3CC(C2)c2cccc(=O)n2C3)cc1 (configuration not stated),/,18µM*,15%,7%,8%[9.22 µM]
CN(C)c1ncc2nc(-c3cccs3)c(=O)n(C3CC3)c2n1,?,?,/,-17%,/
Cc1cc(C(=O)O)ccc1-n1c(C)cc(/C=C(/C#N)C(=O)Nc2ccccc2)c1C,/,?,-10%[9.22 µM],-17%[10 µM],/
CCOC(=O)C1CCCN(CC(=O)Nc2cc(C)cc(C)c2)C1 (configuration not stated),/,3%,9%,-10%,9%[9.22 µM]
Cc1ccccc1NS(=O)(=O)c1cc(C(=O)NCCC2=CCCCC2)ccc1Cl,5%,20µM*,-32%,-56%,?
Cc1c(/C(O)=C2/C(=O)C(=O)N(Cc3cccnc3)C2c2cccs2)cnn1-c1ccccc1 (configuration not stated),20µM*,1.1µM*,3%,-26%,-3%
CCOC(=O)CNC(=O)N1CCCC(CCC(=O)NCc2ccc(F)c(F)c2)C1 (configuration not stated),/,32µM*,-23%,-24%,/
O=C(NC1=C(Nc2ccc(Cl)cc2)C(=O)c2ccccc2C1=O)c1ccccc1,-15%,-4%,?,7%[10 µM],?
SMILES,HPGD block,ALDH1A1 inh,HTT aggregate,HTT cytoprotect,Lamin A splicing
O=C1OC(c2ccccc2)/C(=C(/O)c2ccc(Cl)cc2)C1=O (configuration not stated),35µM*,38µM*,?,-88%[10 µM],2%
CCOC(=O)C1CCCN(C2CC(=O)N(c3ccc(C(C)C)cc3)C2=O)C1 (configuration not stated),/,10µM*,4%[9.22 µM],3%[10 µM],/
O=C(c1cc(-c2ccccc2Cl)on1)N1CCN(C(=O)c2ccco2)CC1,-19%,2%,8%,-23%,15%
O=[N+]([O-])c1cc(/C=N/n2cnnc2)ccc1N1CCCC1,/,1µM*,-19%,-23%,?
COc1ccc(-n2c(CN3CCN(c4ccccn4)CC3)nc3ccc([N+](=O)[O-])cc3c2=O)c(OC)c1,/,?,1%,-14%,-14%[46 µM]
Cn1c(-c2ccc(F)cc2)cnc1NCc1ccccc1,-30%,?,-5%,17%[10 µM],-18%
COC(=O)c1c(-c2ccc(OC)c(OC)c2)csc1N,28µM*,4µM*,-1%,-13%,1%
Clc1ccccc1-c1nnc2sc(CCc3ccccc3)nn12,8.9µM*,4µM*,-33%,-16%[0.074 µM],?
Cc1cccc(C)c1-n1nnnc1-c1cnccc1C(F)(F)F,/,20µM*,5%[9.22 µM],-1%[10 µM],/
Cc1cnc(C)c(N2CCN(Cc3nc(-c4ccccc4)no3)CC2)n1,/,5%,-3%[9.22 µM],1%[10 µM],/
S=c1[nH]nc(COc2ccccc2)n1/N=C/c1cccs1,14µM*,-1%,8%,-28%[1.9 µM],-12%
O=[N+]([O-])c1cccnc1Sc1n[nH]c(-c2ccc(Cl)cc2)n1,/,3%,-2%[9.22 µM],-5%[10 µM],/
CC1CCC/C(=C\Nc2ccc3c(c2)OCO3)C1=O (configuration not stated),?,13µM*,14%,-18%,3%
Cc1cc(C(=O)OCC(=O)N2CCN(c3ccccc3)CC2)c2ccccc2n1,-11%,22µM*,1%,-6%,-4%
COc1ccccc1OCCC(=O)OCC(=O)Nc1cc(S(=O)(=O)N2CCOCC2)ccc1Cl,/,6.3µM*,-7%,-18%,-3%[46 µM]
CC1(C)CC(=O)C(C=Nc2ccc(N)cc2)=C(O)C1,/,11µM*,-5%,13%,/
O=C(c1ccc(Cl)cc1)[C@@H]1[C@@H]2C(=O)N(c3ccc(Cl)cc3)C(=O)[C@@H]2C2c3ccccc3C=NN21 (some centres not stated),-11%,?,27%,-6%[10 µM],0%
CCOC(=O)C1CCCN(C2CC(=O)N(c3ccc(C)c(C)c3)C2=O)C1 (configuration not stated),-4%,10µM*,-4%,-14%,0%
O=C(Nc1ccc(F)cc1)c1nc[nH]c1C(=O)Nc1ccccc1[N+](=O)[O-],-30%,-2%,-21%,-23%[10 µM],?
O=C(NC1CCCCCCC1)c1cc(F)c(F)cc1Cl,/,-13%,-17%,-50%,1%[46 µM]
Cc1nc(C(=O)NNC(=O)c2ccc(C(F)(F)F)cc2)cs1,/,/,-15%[9.22 µM],0%[10 µM],/
O=C(NCC1CCCO1)c1ccc2c(=O)n(Cc3ccc(Cl)cc3)c(=S)[nH]c2c1 (configuration not stated),/,-1%,0%,-6%,?
Cc1cccc(NC(=O)CS(=O)(=O)c2cccc3nsnc23)c1,/,/,/,/,12%[46 µM]
COc1ccc(C2CCCN2C(=S)Nc2cccc(Cl)c2C)cc1OC (configuration not stated),/,?,-25%,-39%,4%[46 µM]
COc1ccc(CNC(=O)CN(Cc2ccccc2)C(=O)c2csnn2)cc1,-6%,?,25%,-9%,9%
